Test results: ChEMBL document CHEMBL1961873, “Compounds: GSK PKIS; Assays: Nanosyn kinase panel” (2012)

Legend:
[1] = target: CDK3/Cyclin E (Homo sapiens) (UniProt P24864+Q00526); details: at 1 µM;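 further: each figure is a mean percent inhibition of the CDK3/cyclin E complex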
[2] = target: Cyclin-dependent kinase 4 (Homo sapiens) (UniProt P11802); details: at 0.1 µM
[3] = target: Cyclin-dependent kinase 4 (Homo sapiens) (UniProt P11802); details: at 1 µM
[4] = target: Cyclin-dependent kinase 5 (Homo sapiens) (UniProt Q00535); details: at 0.1 µM
Sequence of Cyclin-dependent kinase 5 (Homo sapiens) (Q00535 whole entry, looked up): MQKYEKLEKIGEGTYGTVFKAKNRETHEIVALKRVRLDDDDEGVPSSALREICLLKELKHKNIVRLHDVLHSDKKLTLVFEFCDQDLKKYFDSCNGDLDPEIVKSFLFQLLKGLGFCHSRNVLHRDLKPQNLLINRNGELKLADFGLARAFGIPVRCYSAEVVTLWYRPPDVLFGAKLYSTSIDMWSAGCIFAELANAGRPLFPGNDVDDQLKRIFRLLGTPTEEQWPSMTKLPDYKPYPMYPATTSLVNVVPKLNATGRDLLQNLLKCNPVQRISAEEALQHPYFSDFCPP

[5] = target: Cyclin-dependent kinase 5 (Homo sapiens) (UniProt Q00535); details: at 1 µM
[6] = target: Cyclin-dependent kinase 6 (Homo sapiens) (UniProt Q00534); details: at 0.1 µM
Sequence of Cyclin-dependent kinase 6 (Homo sapiens) (Q00534 whole entry): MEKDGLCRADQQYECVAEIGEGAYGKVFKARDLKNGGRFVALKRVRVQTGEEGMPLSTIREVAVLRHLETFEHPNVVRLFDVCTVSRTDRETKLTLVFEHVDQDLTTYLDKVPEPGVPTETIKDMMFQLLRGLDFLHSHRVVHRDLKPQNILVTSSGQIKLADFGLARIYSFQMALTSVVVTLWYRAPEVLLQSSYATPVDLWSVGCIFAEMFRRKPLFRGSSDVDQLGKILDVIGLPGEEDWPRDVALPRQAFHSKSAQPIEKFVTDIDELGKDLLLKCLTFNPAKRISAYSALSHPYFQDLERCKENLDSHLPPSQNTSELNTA

[7] = target: Cyclin-dependent kinase 6 (Homo sapiens) (UniProt Q00534); details: at 1 µM
[8] = target: Dual specificity protein kinase CLK2 (Homo sapiens) (UniProt P49760); details: at 0.1 µM
Sequence of Dual specificity protein kinase CLK2 (Homo sapiens) (P49760 whole entry, looked up): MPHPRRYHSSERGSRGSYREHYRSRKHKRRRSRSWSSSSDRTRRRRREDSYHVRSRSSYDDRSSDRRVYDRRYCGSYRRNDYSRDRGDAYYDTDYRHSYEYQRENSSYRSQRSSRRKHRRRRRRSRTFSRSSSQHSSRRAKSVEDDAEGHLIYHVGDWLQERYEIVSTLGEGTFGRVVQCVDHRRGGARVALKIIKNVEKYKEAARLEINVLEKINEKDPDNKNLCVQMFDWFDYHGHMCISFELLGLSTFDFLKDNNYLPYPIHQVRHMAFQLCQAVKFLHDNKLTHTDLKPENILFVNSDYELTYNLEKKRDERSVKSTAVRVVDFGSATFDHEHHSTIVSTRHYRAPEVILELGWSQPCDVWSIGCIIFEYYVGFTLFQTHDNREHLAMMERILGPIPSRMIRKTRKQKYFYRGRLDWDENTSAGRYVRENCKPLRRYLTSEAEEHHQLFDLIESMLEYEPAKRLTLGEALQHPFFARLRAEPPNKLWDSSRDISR

[9] = target: Dual specificity protein kinase CLK2 (Homo sapiens) (UniProt P49760); details: at 1 µM
[10] = target: Dual specificity protein kinase CLK3 (Homo sapiens) (UniProt P49761); details: at 0.1 µM
Sequence of Dual specificity protein kinase CLK3 (Homo sapiens) (P49761 whole entry, looked up): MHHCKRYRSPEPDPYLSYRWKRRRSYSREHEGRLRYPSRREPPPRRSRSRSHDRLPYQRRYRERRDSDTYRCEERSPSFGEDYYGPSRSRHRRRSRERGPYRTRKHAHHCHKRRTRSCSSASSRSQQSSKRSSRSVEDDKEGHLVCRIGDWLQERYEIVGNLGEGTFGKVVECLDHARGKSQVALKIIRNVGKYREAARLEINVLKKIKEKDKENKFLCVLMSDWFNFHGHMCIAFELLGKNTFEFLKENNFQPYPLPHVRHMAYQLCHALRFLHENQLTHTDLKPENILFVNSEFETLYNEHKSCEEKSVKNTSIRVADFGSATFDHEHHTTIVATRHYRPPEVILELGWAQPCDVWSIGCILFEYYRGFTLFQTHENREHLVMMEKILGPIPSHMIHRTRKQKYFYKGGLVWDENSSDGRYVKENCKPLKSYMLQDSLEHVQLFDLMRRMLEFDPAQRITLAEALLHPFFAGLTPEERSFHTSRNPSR

Sequence of CDK3/Cyclin E (Homo sapiens) (P24864 whole entry, looked up): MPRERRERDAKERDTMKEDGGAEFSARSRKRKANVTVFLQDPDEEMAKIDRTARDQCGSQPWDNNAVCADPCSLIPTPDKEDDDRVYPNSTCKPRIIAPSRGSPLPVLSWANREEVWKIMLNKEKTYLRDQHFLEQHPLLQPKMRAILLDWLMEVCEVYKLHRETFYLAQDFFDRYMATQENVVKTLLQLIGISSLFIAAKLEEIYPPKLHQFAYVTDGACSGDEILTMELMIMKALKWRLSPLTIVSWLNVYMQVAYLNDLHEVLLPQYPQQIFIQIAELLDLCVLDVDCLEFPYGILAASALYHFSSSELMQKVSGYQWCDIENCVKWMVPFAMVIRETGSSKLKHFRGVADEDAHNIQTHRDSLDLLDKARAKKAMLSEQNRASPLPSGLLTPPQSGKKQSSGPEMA
Sequence of CDK3/Cyclin E (Homo sapiens) (Q00526 whole entry, looked up): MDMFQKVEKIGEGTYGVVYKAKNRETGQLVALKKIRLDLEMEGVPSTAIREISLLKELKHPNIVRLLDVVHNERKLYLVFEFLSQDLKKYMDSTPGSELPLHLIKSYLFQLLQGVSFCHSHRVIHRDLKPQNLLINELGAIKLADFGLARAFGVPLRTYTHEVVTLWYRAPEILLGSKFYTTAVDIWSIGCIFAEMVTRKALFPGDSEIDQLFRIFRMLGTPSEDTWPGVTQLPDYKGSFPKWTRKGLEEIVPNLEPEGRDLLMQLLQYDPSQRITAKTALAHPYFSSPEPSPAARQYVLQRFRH
Sequence of Cyclin-dependent kinase 4 (Homo sapiens) (P11802 whole entry): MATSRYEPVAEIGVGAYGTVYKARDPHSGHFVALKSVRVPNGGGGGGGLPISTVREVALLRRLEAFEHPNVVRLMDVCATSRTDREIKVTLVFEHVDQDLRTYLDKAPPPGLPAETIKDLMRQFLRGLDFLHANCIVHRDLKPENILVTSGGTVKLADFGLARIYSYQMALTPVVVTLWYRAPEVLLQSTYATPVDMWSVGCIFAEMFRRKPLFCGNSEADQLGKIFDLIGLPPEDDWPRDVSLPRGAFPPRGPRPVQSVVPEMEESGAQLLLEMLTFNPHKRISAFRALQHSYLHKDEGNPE

Row | Structure (SMILES) | inhibition [1] [%] | inhibition [2] [%] | inhibition [3] [%] | inhibition [4] [%] | inhibition [5] [%] | inhibition [6] [%] | inhibition [7] [%] | inhibition [8] [%] | inhibition [9] [%] | inhibition [10] [%]
1 | CCS(=O)(=O)c1ccc(OC)c(Nc2ncc(-c3cccc(-c4ccccc4F)c3)o2)c1 | 1.22 | 0.53 | -0.45 | 0.5 | 3.33 | 0.01 | 1.94 | 5.83 | 36.9 | 2.7
2 | COc1cc2ncn(-c3cc(OCc4ccccc4C(F)(F)F)c(C(C)=O)s3)c2cc1OC | -2.36 | 1.74 | 2.66 | 0.4 | 1.96 | -0.64 | -0.67 | 0.9 | -0.63 | 0.94
3 | NC(=O)c1cc(-c2ccc(F)cc2)cc(-c2ccncc2)c1N | -2.25 | 4.11 | 2.25 | -0.26 | -1.83 | 0.37 | -0.58 | 0.69 | 1.24 | 1.01
4 | NC(=O)c1cc(-c2ccncc2)cc(-c2ccccc2)c1N | -0.18 | 2.8 | 2.69 | 0.58 | 0.44 | -1.43 | 2.3 | 1.45 | 1.33 | 1.22
5 | COc1ccc2cc(-c3c(-c4ccncc4)nc(-c4ccc([S+](C)[O-])cc4C)n3C)ccc2c1 (stereo not given) | 0.89 | 2.2 | 5.75 | 0.73 | 2.04 | 2.45 | 4.45 | 1.09 | 1.03 | 0.64
6 | O=C(Nc1n[nH]c2cc(-c3ccccc3)ccc12)C1CC1 | 4.6 | 3.5 | 9.81 | 1.28 | 5.17 | 1.28 | 23.7 | 1.71 | 2.28 | 0.78
7 | CN(C)CCOc1ccc(-c2cc(-c3ccc4c(c3)CCC4=NO)c(-c3ccncc3)o2)cc1 | -0.71 | -0.67 | 1.69 | 0.66 | 0.57 | -3.52 | -0.6 | 0.73 | -1.28 | -0.3
8 | O=C1Nc2ccc(I)cc2C1=Cc1cc(Br)c(O)c(Br)c1 | -2.28 | 4.82 | 6.47 | 0.5 | 0.26 | -0.1 | 0.92 | 1.63 | 4.77 | -0.91
9 | N#Cc1ccc(Oc2nccc(-c3c(-c4ccc(F)cc4)ncn3C3CCNCC3)n2)cc1 | -2.53 | 0.98 | 3.8 | 0.41 | 1.15 | 1.26 | -1.15 | 1 | -0.9 | 0.28
10 | CCC(=O)Nc1ccc(C)c(-c2ccc(C(=O)NCC3CC3)cc2)c1 | -2.39 | 3.38 | 5.05 | 1.58 | 1.54 | 0.4 | 0 | 0.05 | -0.08 | 0.16
11 | O=C(Nc1n[nH]c2cc(-c3cc(F)ccc3F)ccc12)C1CC1 | 5.19 | 1.96 | 8.77 | 0.68 | 5.38 | 4.69 | 39.6 | -0.48 | 1.29 | 0.11
12 | CN(C)CCCNc1nccc(-c2c(-c3ccc(F)cc3)nn3cc(C(F)(F)F)ccc23)n1 | 1.62 | -2.82 | 1.54 | -1.32 | 1.69 | -1.2 | -0.54 | 1.26 | -0.07 | -2.82
13 | Fc1ccc(-c2ncn(C3CCNCC3)c2-c2ccnc(Oc3ccc(F)c(F)c3)n2)cc1 | -1.08 | 0.19 | 3.54 | 1.99 | 3.94 | -4.37 | -0.06 | 0.86 | -0.42 | -3.62
14 | Fc1ccc(-c2ncn(C3CCNCC3)c2-c2ccnc(Oc3ccc(Oc4ccccc4)cc3)n2)cc1 | -1.29 | 4.1 | 3.52 | 0.97 | 1.86 | -6.79 | -6.24 | 2.06 | 4.62 | 0.9
15 | NS(=O)(=O)c1ccc(N/N=C2\C(=O)Nc3ccc(C(=O)NCCCn4ccnc4)cc32)cc1 | 88.6 | 16.6 | 57.1 | 33.8 | 72.8 | 10 | 57.2 | 15.6 | 66.1 | 1.77
16 | Fc1ccc(-c2ncn(C3CCNCC3)c2-c2ccnc(Oc3ccc4c(c3)OCO4)n2)cc1 | -0.86 | 1.48 | 3.63 | 0.16 | 1.51 | 1.03 | 2.27 | 0.55 | 0.01 | 0.88
17 | COc1cc(N2CCN(C(C)C)CC2)ccc1Nc1nc(Nc2ccc(F)cc2C(=O)NC[C@@H](O)CO)c2cc[nH]c2n1 | -3.1 | -2.67 | -0.98 | -3.1 | -4.32 | -8.05 | -5.78 | 29.4 | 82.9 | -0.73

Row | Structure (SMILES) | inhibition [1] [%] | inhibition [2] [%] | inhibition [3] [%] | inhibition [4] [%] | inhibition [5] [%] | inhibition [6] [%] | inhibition [7] [%] | inhibition [8] [%] | inhibition [9] [%] | inhibition [10] [%]
18 | c1ccc(-c2n[nH]cc2-c2ccnc(-c3ccc(OCCN4CCOCC4)cc3)c2)nc1 | 3.2 | 5.35 | 6.08 | 5.7 | 4.87 | 1.73 | 4.81 | 2.87 | 3.2 | 0.66
19 | COc1cc2ncn(-c3cc(OCc4cccs4)c(C(N)=O)s3)c2cc1OC | 2.15 | -2.57 | -2.26 | -2.83 | -2.03 | -5.45 | -6.37 | 2.46 | 6.46 | -1.61
20 | CS(=O)(=O)CCNCc1cc(-c2cc3c(Nc4ccc(OCc5cccc(F)c5)c(Cl)c4)ncnc3s2)cs1 | -0.74 | 2.57 | 4.29 | 0.44 | 0.56 | -2.32 | -0.13 | 2.41 | 2.14 | 2.21
21 | O=C1NC(=O)C(c2cccc(Cl)c2)=C1Nc1ccc(Cl)c(C(=O)O)c1 | -3.39 | 1.47 | 1.74 | -0.04 | 1.05 | -2.3 | 1.32 | 3.2 | 0.9 | 1.12
22 | COc1cc(C)c(N(C)C(=O)CN(C)C)cc1Nc1nc(Nc2cccc(F)c2C(N)=O)c2cc[nH]c2n1 | 0.55 | -3.32 | -2.23 | -3.87 | -4.34 | -3.28 | -2.66 | 2.65 | 12.6 | -5.35
23 | Fc1ccc(-c2c(-c3ccncc3)nc3n2CCS3)cc1 | -3.24 | -2.5 | -1.15 | -3.5 | -3.63 | -6.1 | -2.27 | 0.14 | 0.05 | -2.3
24 | COC(=O)Nc1nc2ccc(Sc3ccc(NC(=O)Nc4cc(C(F)(F)F)ccc4F)cc3)cc2[nH]1 | 0.64 | -4.86 | 1.81 | 0.21 | 1.9 | 7.92 | 2.22 | 1.38 | -0.84 | 0.48
25 | Cc1ccc(C(=O)NC2CCC2)cc1-c1ccc(C(=O)NCC2CC2)cc1 | -2.09 | 2.48 | 3.14 | 0.96 | 1.18 | -2.65 | 1.04 | 0.82 | 1.37 | 1.37
26 | Cc1nnc(-c2ccc(C)c(-c3ccc(C(=O)NCc4ccc(Cl)cc4)cc3)c2)o1 | -2.98 | -0.53 | 0.24 | -2.39 | -4.02 | -7.02 | -4.88 | -0.33 | 0.92 | -1.37
27 | Clc1ccc(CNc2nccc(-c3cnn4ncccc34)n2)cc1 | 17.3 | 3.89 | 20.1 | 7.08 | 36.9 | 13.8 | 11 | 7.28 | 43.6 | 1.27
28 | COc1cccc(/C=N/Nc2ncnc3c2cnn3-c2cccc(OC)c2)c1 | -2.86 | 2.17 | 4.46 | 0.77 | 3.98 | -0.23 | 1.15 | 0.01 | 0.99 | 0.55
29 | COc1cc(Nc2ncc(-c3ccccc3)o2)cc(OC)c1OC | 5.95 | 0.45 | 1.93 | 0.52 | 6.19 | 0.43 | 3.26 | 0.35 | 3.33 | 0.69
30 | CN1CCN(CCCNc2nc3ccc(Oc4ccc(NC(=O)Nc5cc(C(F)(F)F)ccc5F)cc4)cc3[nH]2)CC1 | 2.2 | -3.04 | -2.88 | -2.74 | -3.46 | -4.09 | -1.64 | 2.17 | 1.41 | -3.87
31 | O=C(Nc1n[nH]c2nc(-c3ccco3)ccc12)C1CC1 | 4.64 | 1.89 | 2.71 | -0.11 | 1.68 | 3.9 | 8.22 | -0.38 | -0.4 | 0.26
32 | O=C(Nc1ccc(Oc2ccc3[nH]c(NC(=O)c4ccccc4)nc3c2)cc1)Nc1cc(C(F)(F)F)ccc1F | -1.42 | 3.17 | 4.9 | 0.47 | 3.03 | 2.76 | 4.46 | 0.71 | 1.05 | 1.59
33 | c1ccc(Oc2ccc(Nc3ncc(-c4ccccc4)o3)cc2)cc1 | -2.54 | 1.05 | 1.2 | 0.52 | 1.6 | 1.34 | 3.56 | -0.16 | -0.28 | 0.6
34 | CCN(CC)Cc1ccc(Nc2nccc(-c3cnn4ncccc34)n2)cc1 | 78.8 | 53.8 | 69.8 | 32.1 | 66.8 | 25.9 | 62.1 | 50.1 | 91.7 | -2.57
